Source: PubChem BioAssay

Assay: binders of probe aFGF2 on microarray, primary screen, stem cell growth factor project, biochemical, small-molecule microarray, fluorescence 635/667 (AID 1067);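 further: measures binding of biotinylated aFGF2 protein to printed compounds on slides; z-score merges feature fluorescence and signal-to-noise across triplicate slides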
Conditions: higher = more signal

Row | SMILES | composite z-score
1 | Cc1ccc(C2CC=C(C(=O)O)CN2S(=O)(=O)c2ccc(C)cc2)cc1 (centres undefined) | -0.0258
2 | COc1ccc([Si](C)(C)[C@H]2[C@H](CC(=O)N3CCC[C@H]3CO)O[C@@]3(C(=O)N(Cc4cccc(N5C(=O)COc6ccccc65)c4)c4ccccc43)[C@@H]2C)cc1 | -0.0148
3 | CC(CCN1CCc2nc(-c3ccccc3)c(-c3ccccc3)cc2C1)=NOC[C@@H](C)[C@H](OCc1ccccc1)C(C)C | -0.172
4 | CN1C(=O)C2C(C1=O)C1C=C(CCCO)C2C(c2ccc(CN3CCCC3)cc2)N1C (centres undefined) | -0.0902
5 | CCc1cc2c(nc1CC)CCN(CCC(C)=NO[C@@H](C)c1cc(-c3c(C)cc(C)cc3C)no1)C2 | -0.126
6 | CS(=O)(=O)CCOC(=O)C1=CC(CCCO)=CC(c2cccs2)N(Cc2cccc(OC(F)(F)F)c2)C=C1C(=O)OCCS(C)(=O)=O (centres undefined) | -0.0753
7 | O=C1CCCC=C1C(O)CCOCc1ccccc1 (centres undefined) | -0.0753
8 | CC(C)=CCCC(C)=CCON=C1[C@H]2CCn3c(=O)n(Cc4cc5c(cc4Cl)OCO5)c(=O)n3[C@H]2[C@H](O)[C@@H]2O[C@H]12 | -0.0481
9 | O=C1C2=CC[C@H]3C(=O)N(Cc4ccc5c(c4)OCO5)C(=O)[C@H]3[C@H]2[C@H](O)[C@@H]2O[C@H]12 | -0.141
10 | CO[C@@H]1COC(=O)CC=C[C@@H](C)[C@@H]2C=C[C@H](O)[C@@H](COC(=O)[C@H](C)NC(=O)CC=C[C@H]1C)O2 | -0.15
11 | COCCOC(=O)N1C(=O)[C@@]2(c3cc(C#CC4(O)CCCCCC4)ccc31)[C@H](c1ccc(OCCO)cc1)N1[C@H](c3ccccc3)[C@H](c3ccccc3)OC(=O)[C@H]1[C@@H]2C(=O)NC[C@H](O)c1ccccc1 | -0.0444
12 | CCCCC(=C=CC[C@H](O)c1ccccc1OCCO)C[C@H](O)COCc1ccccc1 | -0.12
13 | C[C@@H]1C=CCC(=O)OC[C@H](C)C(=O)N2CCC[C@H]2C(=O)OC1 | -0.178
14 | CC(C)c1ccc(NN2C(C(O)c3ccc4c(c3)OCO4)C=CC3C(=O)N(c4ccccc4)C(=O)C32)cc1 (centres undefined) | 0.0899
15 | COc1ccc(COC(=O)NN=C2C[C@@H](O)[C@@H](O)[C@@H]3[C@@H]4C(=O)N(c5ccc(F)cc5F)C(=O)[C@@H]4CC[C@@H]23)cc1 | -0.0342
16 | C=C(/C(=C/C[C@@H](OC(=O)c1ccncc1)c1ccc(OCCO)cc1)c1cnc2ccccc2c1)C(C)C | -0.186
17 | Cn1c(=O)n2n(c1=O)[C@H]1[C@H](O)[C@@H]3O[C@@H]3C(=NOC[C@@H](O)COCc3ccco3)[C@H]1CC2 | -0.0538
18 | CCOC(=O)CCN1C(=O)[C@H]2[C@H]3[C@H](O)[C@H](O)CC(=NNC(=O)OCc4ccc(OC)cc4)[C@@H]3CC[C@H]2C1=O | -0.15
19 | CCCNC(=O)OC[C@H]1O[C@H](CCON=CC[C@@H]2C=C[C@H](OC(C)=O)[C@@H](COC(C)=O)O2)C=C[C@@H]1Oc1ccc(OC)cc1 | -0.112
20 | COC(=O)[C@H](C)NC(=O)CCC1CC(OC(=O)NCc2cccc3ccccc23)CC2(CCCC(COC(=O)NCCc3ccc(Cl)cc3)O2)O1 (some centres undefined) | -0.0788
21 | COc1ccc(O[C@H]2C=C[C@@H](c3ccccc3)O[C@@H]2COC(=O)CCC(C)=NO[C@@H](C)c2cc(-c3c(C)cc(C)cc3C)no2)cc1 | -0.199
22 | CN(C)C(=O)[C@@]1(Cc2ccccc2)N=C(c2ccc(OCCCO)cc2)O[C@H]1c1ccccc1CN=[N+]=[N-] | 0.423
23 | COc1ccc(OC[C@H]2Cc3c(-c4ccccc4)nc4c(c3CO2)CN(CCOc2ccccc2)CC4)cc1 | -0.172
24 | COC(=O)C1=C(C)N(Cc2ccccc2)[C@]23O[C@](C(=O)OC)(C(=O)N2[C@@H]1c1ccccc1)[C@H]1CCOC(=O)[C@H]13 | -0.0956
25 | COC(=O)CC=C[C@@H](C)[C@@H](C=NO[C@@H](C)c1cc(-c2c(C)cc(C)cc2C)no1)OC | -0.159
26 | COc1ccc(O[C@H]2C=C[C@@H](c3ccccc3)O[C@@H]2COC(=O)CCC(C)=NO[C@H](C)c2cn([C@@H]3COC[C@H]3O)nn2)cc1 | -0.125
27 | CC(C)=NOCc1cccc(-c2cc(-c3ccccc3)no2)c1 | -0.0767
28 | CCCNC(=O)OC[C@H]1O[C@H](CCON=C2[C@H]3CCn4c(=O)n(-c5ccccc5)c(=O)n4[C@H]3[C@H](O)[C@@H]3O[C@H]23)C=C[C@@H]1Oc1ccc(OC)cc1 | -0.0885
29 | CC[C@@H](c1ccccc1)n1c(=O)n2n(c1=O)[C@H]1[C@H](O)[C@@H]3O[C@@H]3C(=NOCC(C)C)[C@H]1CC2 | -0.119
